From PubChem BioAssay (Tox21)
Results filed as inconclusive are left out. Entries that show only a call come without a potency. Activity calls are given as the source filed them. Unless noted, calls come from the whole dose curve.

Key:
[1] = qHTS assay to identify small molecule agonists of the sonic hedgehog signaling (Shh) pathway (AID 1259368); details: NIH/3T3 Gli1-Luc reporter, luciferase, 24 h; series mostly up to 92.4 µM;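 note: NIH/3T3-derived 3T3Gli1-Luc cells carrying a stable Gli1-driven firefly luciferase reporter; nearly all actives have a fitted effect of over 15% in size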
Outline: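 3T3Gli1-Luc (NIH/3T3 clone, stable Gli1-Luc); 4 hr pre-incubation, then cpd in DMSO 24 hr, 37 C/5% CO2; luciferase reagent 30 min RT; luminescence.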

[2] = qHTS assay to identify small molecule antagonists of the sonic hedgehog signaling (Shh) pathway (AID 1259369); details: NIH/3T3 Gli1-Luc reporter, Shh antagonist, luminescence 24 h; series mostly up to 92.4 µM; note: nearly all actives have a fitted effect of over 45% in size; note: potency is the fitted concentration of half-maximal effect
Outline: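 3T3Gli1-Luc, conditioned-medium-stimulated, 24hr cpd, 37C/5% CO2; Gli1-driven firefly Luc luminescence after 30min RT with luciferase reagent. Cells plated 4hr before cpd.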

[3] = qHTS assay to identify small molecule agonists of the androgen receptor (AR) signaling pathway in the presence of an antagonist - cell viability counter screen (AID 1259379; active = well fitted curve in the direction sought with a large enough effect in the repeat runs; an effect the other way counts as inactive or inconclusive;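 note: MDA-kb2 human breast cancer cells carrying an MMTV luciferase reporter; nearly all actives have a fitted effect of over 25% in size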); details: MDA-kb2 viability, CellTiter-Fluor, 16 h; series mostly up to 92.4 µM
Outline: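 Cells: MDA-kb2 (MMTV-luc, AR and GR elements), 3,000/well, 5 hr settle. Added: nilutamide 3.0uM final, then compounds (15 conc.). Incubation: 16 hr, 37C, no CO2. Read-out: CellTiter-Fluor, 1 hr, fluorescence.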

[4] = qHTS assay to identify small molecule antagonists of the estrogen receptor beta (ER-beta) signaling pathway - cell viability counter screen (AID 1259382; active = well fitted curve in the direction sought with a large enough effect in the repeat runs; an effect the other way counts as inactive or inconclusive;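 note: HEK293T cells carrying ER-beta-UAS-bla reporter stimulated with estradiol; nearly all actives have a fitted effect of over 55% in size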); details: ER-beta-UAS-bla HEK293T viability, CellTiter-Glo luminescence, 16 h; series mostly up to 92.4 µM
Outline: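 Cells: ER-beta-UAS-bla HEK293T, 2,000/well, 2% CS-FBS, 6 hr settle. Cpd + E2 (1nM final), 16 hr, 37C/5% CO2. Bla FRET substrate 2 hr RT, then CellTiter-Glo 30 min RT, luminescence.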

[5] = target: Estrogen receptor (Homo sapiens) (UniProt P03372); assay: qHTS assay to identify small molecule agonists of the estrogen receptor alpha (ER-alpha) signaling pathway in the presence of an antagonist (AID 1259383); details: VM7Luc4E2 cells, ERE-luciferase, +ICI-182,780, 22 h; series mostly up to 92.4 µM; note: top concentration of the series differs between compounds; nearly all actives have a fitted effect of over 15% in size
Outline: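 VM7Luc4E2, endog. ER-alpha + 4×ERE-luc; charcoal-stripped FBS, phenol red-free, 5 d; 24hr plating; +10.0nM ICI-182,780 (final); cpds 15 conc, 22hr, 37C/5% CO2; ONE-Glo luminescence.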

[6] = qHTS assay to identify small molecule agonists or antagonists of the thyroid stimulating hormone receptor (TSHR) signaling pathway - wild type cell line counter screen (AID 1259384); details: HEK293 wild type, cAMP HTRF counter-screen, active compounds read high; series mostly up to 92.4 µM
Outline: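 Counter screen in untransfected Hek293: compounds (15-point titration, triplicate) plus phosphodiesterase inhibitor Ro20-1724 added after 18 h plating; 30 min RT. Intracellular cAMP via competitive d2/cryptate immunoassay, 1 h incubation.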

[7] = qHTS assay to identify small molecule agonists of the estrogen receptor beta (ER-beta) signaling pathway - cell viability counter screen (AID 1259380; active = well fitted curve in the direction sought with a large enough effect in the repeat runs; an effect the other way counts as inactive or inconclusive; note: nearly all actives have a fitted effect of over 30% in size; note: potency is the fitted concentration of half-maximal effect); details: ER-beta-bla HEK293T viability, CellTiter-Glo luminescence, 16 h; series mostly up to 92.4 µM
Outline: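 HEK293T ER-beta-UAS-bla; 2% CS-FBS; 6 hr pre-plate, 16 hr cpd at 37C/5% CO2; LiveBLAzer read first, then CellTiter-Glo 30 min RT, luminescence.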

[8] = target: Androgen receptor (Homo sapiens) (UniProt P10275); assay: qHTS assay to identify small molecule agonists of the androgen receptor (AR) signaling pathway in the presence of an antagonist (AID 1259381); details: MDA-kb2 MMTV-luciferase, AR agonist + nilutamide, 16 h; series mostly up to 92.4 µM; note: nearly all actives have a fitted effect of over 15% in size
Outline: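 MDA-kb2 cells, 3,000/well, rested 5hr at 37C/0% CO2 → nilutamide 3.0uM final or buffer → compounds, 15 conc. → 16hr at 37C → ONE-Glo, 30min RT → luminescence.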

Chain of Estrogen receptor (Homo sapiens) (P03372 whole entry, looked up): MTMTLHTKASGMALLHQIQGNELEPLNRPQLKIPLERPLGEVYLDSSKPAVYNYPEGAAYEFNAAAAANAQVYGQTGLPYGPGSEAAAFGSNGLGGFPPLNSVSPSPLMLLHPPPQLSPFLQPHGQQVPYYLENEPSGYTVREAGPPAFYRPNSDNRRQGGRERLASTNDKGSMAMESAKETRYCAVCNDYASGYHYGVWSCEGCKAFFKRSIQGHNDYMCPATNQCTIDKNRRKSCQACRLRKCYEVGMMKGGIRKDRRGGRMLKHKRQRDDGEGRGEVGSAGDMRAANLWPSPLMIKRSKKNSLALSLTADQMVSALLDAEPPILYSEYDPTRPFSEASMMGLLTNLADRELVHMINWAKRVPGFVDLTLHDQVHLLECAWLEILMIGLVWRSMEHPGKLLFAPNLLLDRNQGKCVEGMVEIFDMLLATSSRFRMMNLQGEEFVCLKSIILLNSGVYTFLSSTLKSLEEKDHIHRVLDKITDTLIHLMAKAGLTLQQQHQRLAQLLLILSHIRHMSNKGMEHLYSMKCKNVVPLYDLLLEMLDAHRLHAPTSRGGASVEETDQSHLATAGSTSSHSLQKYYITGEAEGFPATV
Chain of Androgen receptor (Homo sapiens) (P10275 whole entry, looked up): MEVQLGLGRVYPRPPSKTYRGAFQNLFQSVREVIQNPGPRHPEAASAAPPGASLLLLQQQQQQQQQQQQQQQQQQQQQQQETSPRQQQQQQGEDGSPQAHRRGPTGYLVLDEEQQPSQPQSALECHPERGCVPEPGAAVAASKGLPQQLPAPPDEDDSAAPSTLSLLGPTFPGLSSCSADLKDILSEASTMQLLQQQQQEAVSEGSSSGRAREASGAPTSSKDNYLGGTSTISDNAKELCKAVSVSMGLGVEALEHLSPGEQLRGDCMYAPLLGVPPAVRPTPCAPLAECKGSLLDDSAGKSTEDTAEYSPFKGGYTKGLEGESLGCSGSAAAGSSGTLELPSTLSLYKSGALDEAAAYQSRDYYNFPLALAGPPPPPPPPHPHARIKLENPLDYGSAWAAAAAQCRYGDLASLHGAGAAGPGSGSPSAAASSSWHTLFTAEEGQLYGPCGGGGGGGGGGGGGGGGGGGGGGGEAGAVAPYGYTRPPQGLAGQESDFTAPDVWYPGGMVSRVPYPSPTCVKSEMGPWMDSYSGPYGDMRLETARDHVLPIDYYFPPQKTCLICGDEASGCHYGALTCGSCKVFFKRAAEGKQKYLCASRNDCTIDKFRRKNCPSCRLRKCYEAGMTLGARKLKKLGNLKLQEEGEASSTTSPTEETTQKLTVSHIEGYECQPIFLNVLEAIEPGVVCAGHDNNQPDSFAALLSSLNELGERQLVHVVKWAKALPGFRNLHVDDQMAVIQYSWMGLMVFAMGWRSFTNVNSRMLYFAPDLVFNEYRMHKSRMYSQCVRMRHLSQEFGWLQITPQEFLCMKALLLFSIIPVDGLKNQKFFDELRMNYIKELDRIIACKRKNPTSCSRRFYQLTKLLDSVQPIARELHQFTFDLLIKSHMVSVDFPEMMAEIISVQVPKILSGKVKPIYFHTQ

| SMILES | Potency [1] | Potency [2] | Potency [3] | Potency [4] | Potency [5] | outcome [6] | Potency [7] | Potency [8] |
| --- | --- | --- | --- | --- | --- | --- | --- | --- |
| COc1ccccc1Oc1c(NS(=O)(=O)c2ccc(C(C)(C)C)cc2)nc(-c2ncccn2)nc1OCCO | inactive | 15 µM (active) | inactive | inactive | inactive | inactive | – | – |
| CCOC(C)=O | inactive | inactive | inactive | – | inactive | inactive | inactive | – |
| CCCCCCCCC(CCCCCC)C(=O)O (configuration not stated) | inactive | inactive | – | – | – | inactive | 8.63 µM (active) | – |
| CCOC(=O)c1ccc(I)cc1 | inactive | inactive | – | – | inactive | inactive | inactive | – |
| C=CCc1ccccc1OCC(O)CNC(C)C (configuration not stated) | inactive | inactive | inactive | inactive | – | inactive | – | inactive |
